Hits are enriched below; roughly 9% of the tested compounds scored in any of these assays.
BAZ2B inh – qHTS Assay for Inhibitors of BAZ2B; Bromodomain adjacent to zinc finger domain protein 2B (Homo sapiens), Q9UIF8; AlphaScreen BAZ2B-H3K14Ac peptide displacement; Potency, µM (doses to about 114 µM), inactives show at the top dose activity change, negative = inhibition, most hits filed as inhibitors; 360,000 tested, 4.4% active; further: on the % scale 0 is the no-effect control and ±100 the full control effect; nearly all actives have a fitted effect of over 60% in size
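BAZ2B (50 nM) with biotin-H3(5-23)K14Ac peptide (50 nM) in PBS pH 7.4, 0.01% Tween-20, preformed 30 min, then compound 30 min at room temperature; top concentration 110uM. AlphaScreen streptavidin donor/nickel chelate acceptor beads (10 ug/mL final), 20 min dark, signal read.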
HP1b chromo inh – HTS for Inhibitors of HP1-beta Chromodomain Interactions with Methylated Histone Tails; Chromobox protein homolog 1 (Homo sapiens), P83916; AlphaScreen HP1-beta / biotin-H3K9me3 peptide binding; Potency, µM (series often up to 114 µM), for inactives: at the top dose activity change, negative = inhibition, actives largely listed as inhibitors; 390,000 tested, 0.56% active; further: nearly all actives have a fitted effect of over 70% in size
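HP1-beta protein (50 nM final) preincubated 30 min at room temperature with biotinylated H3(1-18)K9me3 peptide (50 nM) in PBS pH 7.4, 0.01% Tween-20, then compound added for 30 min. AlphaScreen streptavidin donor/nickel chelate acceptor beads (10 ug/mL final), 30 min dark, luminescence read.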
ALOX12 inh – Primary qHTS assay for inhibitors of human arachidonate 12S-lipoxygenase (ALOX12): Round 2; Polyunsaturated fatty acid lipoxygenase ALOX12 (Homo sapiens), P18054; purified 12hLO, xylenol orange hydroperoxide absorbance; 580,000 tested, 1.1% active; Potency, µM (top dose mostly 108 µM), without a hit: at the top dose activity change, negative = inhibition, usual class: inhibitors; further: on the % scale 0 is the no-effect control and ±100 the full control effect
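Purified human 12hLO (150 nM final) in 25 mM Hepes, 0.01% Triton X-100, pH 7.0 was preincubated 15 min at room temperature with compound. Then 40 uM arachidonic acid was added, 30 min. Hydroperoxide was read by Fe-XO absorbance ratio 573/405 nm.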
G9a block – qHTS Assay for Inhibitors of Histone Lysine Methyltransferase G9a | Histone-lysine N-methyltransferase EHMT2 (Homo sapiens), Q96KQ7 | G9a H3K9 monomethylation, AlphaScreen, 2 h | Potency, µM (doses to about 102 µM), for the others: top-dose activity, negative = inhibition, usual class: inhibitors | 350,000 tested, 8.8% active | AID 504332, 2011; further: on the % scale 0 is the no-effect control and ±100 the full control effect; nearly all actives have a fitted effect of over 75% in size
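Readings reflect AlphaScreen signal from monomethyl-H3K9 antibody detection. HMT at 20 nM; substrate b-H3K9 500 nM; cofactor SAM 20 uM; 2 h RT reaction; compounds tested as titrations in qHTS with 15 min preincubation.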
PLK1 PBD block – qHTS for Inhibitors of PLK1-PDB (polo-like kinase 1 - polo-box domain): Primary Screen; Serine/threonine-protein kinase PLK1 (Homo sapiens), P53350; Plk1 PBD binding of FITC phosphopeptide, fluorescence polarization; Potency, µM, without a hit: max response, negative = inhibition, usual class: inhibitors; 360,000 tested, 2.8% active; AID 720504, 2013; further: series mostly up to about 57 µM; on the % scale 0 is the no-effect control and ±100 the full control effect; nearly all actives have a fitted effect of over 65% in size
JMJD2A Tudor inh – qHTS Assay for Inhibitors of JMJD2A-Tudor Domain; Lysine-specific demethylase 4A (Homo sapiens), O75164; AlphaScreen JMJD2A-Tudor / H3K4me3 peptide binding; Potency, µM (series often up to 114 µM), inactives show top-dose activity change, negative = inhibition, usual class: inhibitors; 390,000 tested, 4.4% active; AID 504339, 2011; further: on the % scale 0 is the no-effect control and ±100 the full control effect; nearly all actives have a fitted effect of over 50% in size
* marks the source's active call; other numbers are inactive results; i = inactive; ? = inconclusive; / = not tested or not shown; [ ] = dose if it differs, or a comment. The call rests on the fitted dose curve; in most records, active means well fitted curve in the direction sought with a large enough effect; inconclusive means small, poorly fitted or top-dose-only effect, or another doubt; inactive means no such curve, though single readings can be large; an effect the other way counts as inactive or inconclusive. Potency means the concentration at half of the fitted maximal effect.

SMILES	BAZ2B inh	HP1b chromo inh	ALOX12 inh	G9a block	PLK1 PBD block	JMJD2A Tudor inh
CCCn1nc(C(=O)Nc2ccc(S(=O)(=O)Nc3ncccn3)cc2)c2ccccc2c1=O	?	21%	-1%	14%[59 µM]	-4%	-27%
CC(C)CCNC(=O)NC(=O)COC(=O)CCN=C1NS(=O)(=O)c2ccccc21	-7%	33%	3%	9%	7%	-4%
N#Cc1ccc(C(=O)Nc2cc(S(=O)(=O)N3CCOCC3)ccc2N2CCCC2)cc1	/	36%	38%	/	-2%	-20%
COc1cccc(-c2cc(C(=O)NCCCN3CCOCC3)no2)c1	1%	30%	-14%	17%[59 µM]	1%	4%
COc1ccccc1C1NC(=S)NC2=C1CCc1ccccc12 (configuration not stated)	/	/	28µM*	/	/	/
CCCCC(=O)Nc1ccc(C(=O)NNC(=O)c2ccc(C)c(Br)c2)cc1	-35%	-10%	-15%	?	-10%	56µM*
Cc1cc(=O)[nH]c(N/N=C/c2c(O)n(-c3ccccc3)c(=O)c3ccccc23)n1	40µM*	0%	?	?	11%	?
CCOC(=O)c1c(C)oc2ncnc(Nc3ccc(OC)cc3OC)c12	1%	31%	-20%	2%[59 µM]	/	-7%
CSc1nc(C=Nc2ccccc2Cl)c(O)n1Cc1cccc(Cl)c1	-19%	5%	?	/	-16%	79µM*
Nc1cccc(-c2c[nH]c3ncc(-c4cccnc4)cc23)c1	/	3%	/	/	-11%	18µM*
Cc1ccc(C(C(=O)NC(C)(C)C)N(CC2CCCO2)C(=O)Cn2nnc(-c3ccc(C)o3)n2)cc1 (configuration not stated)	-10%	-1%	-25%	45µM*	-4%	-21%
CC(=O)N1CC2(CCN(Cc3ccc(Cl)cc3)C2)Cc2ccccc21 (configuration not stated)	/	/	40µM*	/	/	/
O=C(c1cc2ccccc2o1)N1CCCC2(COc3ccccc3[S+](=O)([O-])N2)C1 (configuration not stated)	/	/	3%[6.33 µM]	/	/	/
CON=C(C(=O)NC1C(=O)N2C(C(=O)O)=C(CSc3nc(=O)c(=O)[nH]n3C)CSC12)c1csc(N)n1 (configuration not stated)	/	-11%	10%	/	?	50µM*
CCCOc1ccc(C(=O)ON=C2CCN(C)CC2)cc1	-13%	47%	4%	?	-9%	-8%
N#CC1=C2N=C(N)c3c(sc4c3CCCCC4)N2C2=C(C(=O)CCC2)C1c1ccccc1 (configuration not stated)	45µM*	-6%	-28%	-9%[59 µM]	-7%	?
CSc1ccc(C2CC(=O)Nc3nc(N)sc32)cc1 (configuration not stated)	/	/	25µM*	/	/	/
O=C(COC(=O)c1nc(-c2ccccc2)n(-c2cccc(C(F)(F)F)c2)n1)NCc1cccs1	-7%	14%	0%	-2%[59 µM]	-9%	-21%
CCOc1ncccc1C(=O)OC(C)C(=O)Nc1ccc(CC)cc1 (configuration not stated)	-15%	33%	0%	35%	2%	14%
Cc1nn(C)cc1C(=O)NNC(=S)Nc1ccccc1	7%[57.1 µM]	35%	0%	?	-3%	-18%
O=C(OCc1ccc(Br)cc1)c1cnc(Cl)c(Cl)c1	404%	464%	-19%	i	0%	71µM*
